Experimental data: PubChem BioAssay AID1159580 (chemical genetic matrix, 2015)
Values joined by “and” are separate entries in the source; they are usually repeats but may differ in a detail not shown here. Equal entries are not always repeated. Screen size: about 5,500 compounds; about 2,000 (36%) were called active. Roughly 18% stayed inconclusive and do not appear here. Cut-off read from the data, not from the text of the source: active = normalized growth mostly below about 0.91 (no sharp cut-off); inconclusive = no clear call, values can overlap the other calls; inactive = mostly above about 0.92. Some of the results follow.

Assay: chemical genetic growth profiling, strain panel (AID 1159580);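 note: tested at 20 µM; growth read once vehicle control cultures reached saturation at 30 °C; 1 = growth at the plate median or of vehicle wells; lower values mean less growth of the strain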
Details: S. cerevisiae deletion strains, growth OD

Measured: normalized growth

Cc1cc(O)c(C=O)c(O)c1C(=O)O
inactive: locus YAL021C, strain ccr4, stronger effect = lower value 0.991 | locus YAL026C, strain drs2, stronger effect = lower value 1.01 | locus YAL030W, strain snc1, stronger effect = lower value 0.997 | locus YBL061C, strain skt5, stronger effect = lower value 1.01 | locus YBR009C, strain hhf1, stronger effect = lower value 1.02 | locus YBR021W, strain FUR4, stronger effect = lower value 1.05 | locus YBR023C, strain chs3, stronger effect = lower value 1.01 | locus YBR171W, strain sec66, stronger effect = lower value 1 | locus YBR229C, strain ROT2, stronger effect = lower value 0.999 | locus YBR231C, strain swc5, stronger effect = lower value 0.99 | locus YBR279W, strain paf1, stronger effect = lower value 0.997 | locus YCL011C, strain gbp2, stronger effect = lower value 1.01 | locus YCL016C, strain dcc1, stronger effect = lower value 1.01 | locus YCL029C, strain bik1, stronger effect = lower value 1.02 | locus YCL061C, strain MRC1, stronger effect = lower value 1.01 | locus YCL069W, strain vba3, stronger effect = lower value 1 | locus YCR088W, strain abp1, stronger effect = lower value 1.01 | locus YDL005C, strain med2, stronger effect = lower value 1.01 | locus YDL035C, strain GPR1, stronger effect = lower value 1.03 | locus YDL040C, strain nat1, stronger effect = lower value 1.01 | locus YDL074C, strain BRE1, stronger effect = lower value 1.06 | locus YDL101C, strain DUN1, stronger effect = lower value 1.03 | locus YDL185W, strain tfp1, stronger effect = lower value 0.987 | locus YDL192W, strain arf1, stronger effect = lower value 1.03 | locus YDR001C, strain nth1, stronger effect = lower value 0.999 | locus YDR069C, strain doa4, stronger effect = lower value 0.977 | locus YDR101C, strain arx1, stronger effect = lower value 1.04 | locus YDR137W, strain rgp1, stronger effect = lower value 1.01 | locus YDR150W, strain NUM1, stronger effect = lower value 0.983 | locus YDR159W, strain sac3, stronger effect = lower value 1.01 | locus YDR162C, strain NBP2, stronger effect = lower value 1.02 | locus YDR195W, strain ref2 0.99 | locus YDR297W, strain sur2, stronger effect = lower value 0.997 | locus YDR318W, strain mcm21, stronger effect = lower value 1 | locus YDR334W, strain swr1, stronger effect = lower value 0.987 | locus YDR335W, strain msn5, stronger effect = lower value 0.991 | locus YDR388W, stronger effect = lower value 0.997 | locus YDR392W, strain spt3, stronger effect = lower value 0.962 | locus YDR502C, strain sam2, stronger effect = lower value 1.03 | locus YEL003W, strain gim4, stronger effect = lower value 0.995 | locus YEL037C, strain rad23, stronger effect = lower value 0.993 | locus YEL061C, strain CIN8 (second series), stronger effect = lower value 0.999 | locus YEL061C, strain CIN8, stronger effect = lower value 1.01 | locus YER015W, strain faa2, stronger effect = lower value 1 | locus YER016W, strain bim1, stronger effect = lower value 1 | locus YER110C, stronger effect = lower value 1.01 | locus YER111C, strain swi4, stronger effect = lower value 1 | locus YER155C, strain BEM2 (second series), stronger effect = lower value 1 | locus YER155C, strain BEM2, stronger effect = lower value 1.01 | locus YER167W, strain BCK2, stronger effect = lower value 1.03 | locus YFR010W, strain ubp6, stronger effect = lower value 0.999 | locus YGL078C, strain dbp3, stronger effect = lower value 1.01 | locus YGL086W, strain mad1, stronger effect = lower value 1.03 | locus YGL167C, strain pmr1, stronger effect = lower value 0.989 | locus YGL173C, strain kem1, stronger effect = lower value 1.01 | locus YGL227W, strain vid30, stronger effect = lower value 0.999 | locus YGL240W, strain doc1, stronger effect = lower value 0.929 | locus YGL248W, strain PDE1, stronger effect = lower value 1.03 | locus YGL253W, strain hxk2, stronger effect = lower value 1 | locus YGR078C, strain PAC10, stronger effect = lower value 1.06 | locus YGR135W, strain pre9, stronger effect = lower value 1.02 | locus YGR252W, strain gcn5, stronger effect = lower value 1 | locus YHR013C, strain ard1, stronger effect = lower value 1.01 | locus YHR027C, strain rpn1, stronger effect = lower value 0.992 | locus YHR030C, strain SLT2, stronger effect = lower value 1 and 1.02 | locus YHR079C, strain IRE1 (second series), stronger effect = lower value 1.01 | locus YHR079C, strain IRE1, stronger effect = lower value 1.04 | locus YHR094C, strain hxt1, stronger effect = lower value 1.01 | locus YHR129C, strain ARP1, stronger effect = lower value 1.02 | locus YHR142W, strain chs7, stronger effect = lower value 1.03 | locus YHR200W, strain rpn10, stronger effect = lower value 1.02 | locus YIL066C, strain RNR3, stronger effect = lower value 1.05 | locus YIL073C, strain SPO22, stronger effect = lower value 1.12 | locus YIL125W, strain kgd1, stronger effect = lower value 1 | locus YIR030C, strain dcg1, stronger effect = lower value 1.02 | locus YJL092W, strain hpr5, stronger effect = lower value 1.01 | locus YJL095W, strain BCK1 (second series), stronger effect = lower value 1.01 | locus YJL095W, strain BCK1, stronger effect = lower value 1.1 and 1 | locus YJL115W, strain asf1, stronger effect = lower value 0.999 | locus YJL129C, strain trk1, stronger effect = lower value 1.05 | locus YJL134W, strain LCB3, stronger effect = lower value 0.993 | locus YJL154C, strain vps35, stronger effect = lower value 0.996 | locus YJL164C, strain tpk1, stronger effect = lower value 1.02 | locus YJL166W, strain qcr8, stronger effect = lower value 1.01 | locus YJL168C, strain set2, stronger effect = lower value 0.997 | locus YJL187C, strain SWE1 (second series), stronger effect = lower value 1.05 | locus YJL187C, strain SWE1, stronger effect = lower value 0.998 | locus YJR043C, strain POL32, stronger effect = lower value 1.02 | locus YJR066W, strain TOR1, stronger effect = lower value 0.93 | locus YJR075W, strain HOC1, stronger effect = lower value 1.06 | locus YKL009W, strain mrt4, stronger effect = lower value 1.04 | locus YKL068W, stronger effect = lower value 0.987 | locus YKL085W, strain MDH1 (second series), stronger effect = lower value 1 | locus YKL085W, strain MDH1, stronger effect = lower value 1 | locus YKL160W, strain elf1, stronger effect = lower value 1.03 | locus YKR001C, strain vps1, stronger effect = lower value 1.03 | locus YKR026C, strain gcn3, stronger effect = lower value 1.01 | locus YKR091W, strain srl3, stronger effect = lower value 1.01 | locus YLL001W, strain dnm1, stronger effect = lower value 1.02 | locus YLL026W, stronger effect = lower value 1.01 | locus YLL041C, strain sdh2, stronger effect = lower value 0.997 | locus YLR027C, strain aat2, stronger effect = lower value 1.01 | locus YLR039C, strain RIC1, stronger effect = lower value 1.09 | locus YLR058C, strain SHM2, stronger effect = lower value 0.965 | locus YLR102C, strain apc9, stronger effect = lower value 1.01 | locus YLR113W, strain HOG1, stronger effect = lower value 1.07 | locus YLR221C, strain rsa3, stronger effect = lower value 1.03 | locus YLR258W, strain gsy2, stronger effect = lower value 1 | locus YLR262C, strain YPT6 (second series), stronger effect = lower value 1.01 | locus YLR262C, strain YPT6, stronger effect = lower value 1.14 | locus YLR268W, strain sec22, stronger effect = lower value 1.04 | locus YLR320W, strain mms22, stronger effect = lower value 1.05 | locus YLR330W, strain CHS5, stronger effect = lower value 1 | locus YLR342W, strain FKS1 (second series), stronger effect = lower value 1.01 | locus YLR342W, strain FKS1, stronger effect = lower value 1.01 | locus YLR357W, strain rsc2, stronger effect = lower value 1.02 | locus YLR370C, strain arc18, stronger effect = lower value 1 | locus YLR371W, strain rom2, stronger effect = lower value 1.01 | locus YLR384C, strain iki3, stronger effect = lower value 0.999 | locus YLR418C, strain cdc73, stronger effect = lower value 1.05 | locus YML016C, strain PPZ1, stronger effect = lower value 1.01 | locus YML032C, strain rad52, stronger effect = lower value 0.985 | locus YML120C, strain ndi1, stronger effect = lower value 1.01 | locus YML124C, strain tub3, stronger effect = lower value 1.01 | locus YMR058W, strain fet3, stronger effect = lower value 0.987 | locus YMR078C, strain ctf18, stronger effect = lower value 0.999 | locus YMR125W, strain sto1, stronger effect = lower value 1.01 | locus YMR129W, stronger effect = lower value 1 | locus YMR205C, strain PFK2, stronger effect = lower value 1.05 | locus YMR223W, strain ubp8, stronger effect = lower value 1.02 | locus YMR231W, strain pep5, stronger effect = lower value 0.989 | locus YMR263W, strain SAP30, stronger effect = lower value 1.06 | locus YMR307W, strain GAS1, stronger effect = lower value 1.08 | locus YNL067W, strain RPL9B, stronger effect = lower value 1.05 | locus YNL071W, strain lat1, stronger effect = lower value 1.01 | locus YNL183C, strain NPR1, stronger effect = lower value 0.946 | locus YNL209W, strain ssb2, stronger effect = lower value 0.992 | locus YNL233W, strain BNI4, stronger effect = lower value 1.09 | locus YNL248C, strain rpa49, stronger effect = lower value 1.01 | locus YNL250W, strain rad50, stronger effect = lower value 0.986 | locus YNL271C, strain bni1, stronger effect = lower value 1 | locus YNL298W, strain CLA4, stronger effect = lower value 1.01 | locus YNL307C, strain MCK1, stronger effect = lower value 1.03 | locus YNL322C, strain KRE1 (second series), stronger effect = lower value 1.01 | locus YNR049C, strain mso1, stronger effect = lower value 1.01 | locus YNR052C, strain pop2, stronger effect = lower value 0.992 | locus YOL012C, strain htz1 0.989 | locus YOL147C, strain pex11, stronger effect = lower value 1 | locus YOR001W, strain rrp6, stronger effect = lower value 1.02 | locus YOR061W, strain CKA2, stronger effect = lower value 1 | locus YOR069W, strain VPS5, stronger effect = lower value 1.01 | locus YOR070C, strain gyp1, stronger effect = lower value 0.998 | locus YOR080W, strain dia2, stronger effect = lower value 0.998 | locus YOR083W, strain WHI5, stronger effect = lower value 1.04 | locus YOR106W, strain vam3, stronger effect = lower value 1.03 | locus YOR136W, strain idh2, stronger effect = lower value 1.03 | locus YOR144C, strain elg1, stronger effect = lower value 1 | locus YOR184W, strain ser1, stronger effect = lower value 1.05 | locus YOR231W, strain MKK1, stronger effect = lower value 1.04 | locus YOR265W, strain rbl2, stronger effect = lower value 1.01 | locus YOR270C, strain vph1, stronger effect = lower value 1.02 | locus YOR290C, strain snf2, stronger effect = lower value 1.02 | locus YOR316C, strain cot1, stronger effect = lower value 1.01 | locus YPL051W, strain arl3, stronger effect = lower value 0.999 | locus YPL078C, strain atp4, stronger effect = lower value 1.01 | locus YPL106C, strain sse1, stronger effect = lower value 0.995 | locus YPL240C, strain hsp82, stronger effect = lower value 1 | locus YPL241C, strain CIN2, stronger effect = lower value 0.995 | locus YPL256C, strain CLN2, stronger effect = lower value 1.03 | locus YPR119W, strain clb2, stronger effect = lower value 0.999 | locus YPR141C, strain kar3, stronger effect = lower value 0.993 | locus YPR163C, strain tif3, stronger effect = lower value 1 | locus YPR167C, strain met16, stronger effect = lower value 1.01 | strain wtn01, stronger effect = lower value 1.04
